Inconclusive results are not listed. Values without a mark were called inactive. The source made the active and inactive calls. Calls follow the shape of the dose curve; as a rule, active = well fitted cell-killing curve with a large enough effect; inconclusive = small, poorly fitted or top-dose-only effect, or effect the other way; inactive = flat fitted curve, though single readings scatter.
Test: Cell Viability - HUV-EC-C (AID 542); also: nearly all actives have a fitted effect of over 35% in size
Conditions: HUV-EC-C endothelial cell viability, qHTS; series mostly up to 92.2 µM; activity change, negative = cytotoxicity: at the top concentration
Description: NIH Chemical Genomics Center [NCGC]
NIH Molecular Libraries Screening Centers Network [MLSCN]
National Institutes of Environmental Health Sciences [NIEHS]
National Toxicology Program [NTP]
We have developed a 1536-well cell-based assay for quantitative high throughput screening (qHTS) against a number of cell lines to determine in vitro cytotoxicity of small molecules. This particular assay uses the HUV-EC-C cell line which is derived from normal human vascular endothelial cells.
NCGC Assay Protocol Summary:
The CellTiter-Glo luminescent cell viability assay (Promega) is a homogeneous method to measure the number of viable cells in culture. The end point readout of this assay is based on quantitation of intracellular ATP, an indicator of metabolic activity, using the luciferase reaction. Luciferase catalyzes the oxidation of beetle Luciferin to oxyluciferin and light in the presence of ATP. The luminescent signal is proportional to amount of ATP present.
Using the CellTiter-Glo luminescent cell viability assay, the amount of cellular ATP was measured in the HUV-EC-C cell line with complete culture medium following compound treatment for 40 hours. The assay was performed in opaque white Kalypsys 1536-well plates. In the screen, tamoxifen and doxorubicin were used as positive controls. Library compounds were measured for their ability to cause acute toxicity in the cell line, as reflected by a decrease in intracellular ATP levels, in a concentration-dependent manner. […] AC50 values were determined from concentration-response data modeled with the standard Hill equation.
qHTS protocol for CellTiter Glo HUV-EC-C cellular assay
[Step] [Parameter] [Value] [Description]
1. Reagent; 5 uL; 1000 HUV-EC-C cells/well
2. Time; 5 hr; 37 °C incubation
4. Controls; 23 nL; Tamoxifen 0.34 uM to 100 uM & Doxorubicin 0.02 nM to 100 uM
5. Time; 40 hr; 37 °C incubation
6. Reagent; 5 uL; CellTiter Glo reagent
7. Time; 20 min; Room Temperature
8. Detection; Luminescence; Viewlux plate reader
Keywords: cell viability, cytotoxicity, HUV-EC-C cell line, luminescence, NTPHTS, NTPHTS_NCGC, NIEHS, EPA, DSSTox, MLSMR, MLSCN, NIH Roadmap, qHTS, NCGC
% is scaled to controls: 0 for no effect and ±100 for the full control effect.

Compound | activity change, negative = cytotoxicity [%] | outcome
O=C(O)c1ccccc1 | 3.45 | –
Clc1cc(Cl)c(Cl)cc1Cl | 9.59 | –
COc1c2ccoc2cc2oc(=O)ccc12 | 0.924 | –
C=CCc1ccc(OC)c(OC)c1 | -7.44 | –
C/C=C\c1ccc(OC)cc1 | 8.7 | –
COC(=O)c1ccc(C=O)cc1 | 10.4 | –
CN(C)C=O | – | inactive
O=S(=O)(O)c1ccccc1 | 3.05 | –
CCO | 14.6 | –
Nc1ccc(S(=O)(=O)O)cc1 | 3.61 | –
CC1=CC(C)(C)Nc2ccccc21 | – | inactive
O=C(O)c1ccccc1C(c1ccc(O)cc1)c1ccc(O)cc1 | 10.1 | –
c1ccc2c(c1)c1cccc3ccc4cccc2c4c31 | 4.43 | –
CCCCCCCCCCCCCC(=O)O | 7.17 | –
O=NO | – | inactive
c1ccccc1 | – | inactive
CC1=C2[C@H](/C=C(\C)C(=O)O)CC[C@@H](C)[C@H]2CC1 | -4.31 | –
Cc1ccc([N+](=O)[O-])c(C)c1 | -4.89 | –
OCCNCCO | 1.78 | –
CN(C)CCCCCCN(C)C | 8.18 | –

Compound | activity change, negative = cytotoxicity [%] | outcome
NC1=NC(S)C2N=CN=C2N1 (stereo not given) | -21.9 | –
C=CC(=C)CCC=C(C)C | 1.31 | –
CCCN(CCC)C(=O)SCC | 2.26 | –
CCC(O)OC(O)CC (stereo not given) | – | inactive
Cc1c(N=C=O)cccc1N=C=O | -7.99 | –
CCCCC(CC)CN (stereo not given) | – | inactive
CCCCCCCCO | 4.6 | –
ClCCCl | 10.7 | –
Clc1cc(Cl)c(Cl)c(Cl)c1Cl | -1.07 | –
CC(=O)OC/C=C(\C)CCC=C(C)C | 3.62 | –
Nc1ccc(Cl)cc1Cl | 14.8 | –
C=Cc1ccccc1Cl | -5.12 | –
O=C(/C=C/c1ccc(O)c(O)c1)O[C@@H](C(=O)O)[C@@H](OC(=O)/C=C/c1ccc(O)c(O)c1)C(=O)O | 7.08 | –
C1OCOCO1 | 7.08 | –
COc1ccc2nc(N)sc2c1 | 11.7 | –
Cc1ccc([N+](=O)[O-])cc1N | -6.05 | –
COC(=O)c1ccc(C)cc1 | 5.94 | –
COC(=O)CCCCC(=O)OC | 4.15 | –
COCC(=O)O | 19.1 | –
S=C1NC=NC2N=CNC12 (stereo not given) | -20 | –

Source: PubChem BioAssay (NCATS)
